From PubChem BioAssay
Shn3 inh set2: reduces Shn3 3'UTR luciferase signal in osteoblasts; Clone20 osteoblast Shn3 3'UTR firefly luciferase, 24 h; inhibition, % at 12.5 µM; 0.52% of 360,000 active; AID 588674;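 active = mean inhibition of at least 75% with every replicate also reaching 75%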
TRPM1 prom inh: MITF TRPM1 promoter inhibition in SK-MEL-5 cells; inhibition, % at 12.5 µM; SK-MEL-5 TRPM1 promoter luciferase, 24 h; 0.83% of 330,000 active;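 active = mean inhibition across replicates of 60% or more, whatever share of single replicates reaches that level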
Peg3 promoter: reduces Peg3 promoter-driven luciferase expression in HeLa; inhibition, % at 20 µM; HeLa PEG-Prom luciferase reporter, luminescence, overnight; AID 588405; 1.7% of 360,000 active;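 active = inhibition of at least 50% at 20 µM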
LMP1 NFkB inh: inhibitors of Epstein-Barr LMP1-induced NF-kappaB reporter. LMP1-induced NF-kappaB luciferase reporter cells, luminescence. inhibition, % at 12.5 µM. 0.69% of 350,000 active; in the data active = inhibition above about 41%
CF NFkB inh: inhibitors of cystic fibrosis induced NF-kB; inhibition, % at 5 µM; 0.86% of 360,000 active; KKLEB NF-kB-GFP reporter, PAF-induced, GFP fluorescence overnight;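 active = at least 50% inhibition at 5 µM, scaled per plate between neutral and stimulator controls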;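 also: PAF is a Pseudomonas aeruginosa culture filtrate used as stimulus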
KKLEB tox: reduces viability of KKLEB cystic fibrosis airway cells; 0.36% of 360,000 active; activity change (cytotoxicity), % at 5 µM; KKLEB CF airway cells viability, ATPlite luminescence, overnight; hits give low values; cells stimulated with P. aeruginosa culture filtrate;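 active = corrected activity change at or below -50% at 5 µM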
Large screens that a line does not name were inactive. Most compounds without a hit are left out; they make up all but 2.9% or so of the library.

CCC1=C(Nc2ccccc2)COC1=O	none (no result: TRPM1 prom inh)
COc1ccccc1NC(=O)CC(c1ccc(OC(C)C)cc1)c1ccccc1OC (stereo not drawn)	LMP1 NFkB inh 54.1
NC(COCc1ccccc1)c1csc(Nc2ccc(C(=O)c3ccccc3)cc2)n1 (stereo not drawn)	none (no result: TRPM1 prom inh, LMP1 NFkB inh)
Cc1cc(C)c(NS(=O)(=O)c2ccccc2)c(C)c1NS(=O)(=O)c1ccccc1	none
CCN(CC)c1ccc2c(c1)oc(=O)c1c(Cl)cc(=O)oc12	Shn3 inh set2 96, TRPM1 prom inh 80, Peg3 promoter 101
Cc1ccc(C(=O)Nc2nnc([C@H]3C[C@H](O)[C@@H](CO)O3)s2)cc1	none (no result: TRPM1 prom inh, LMP1 NFkB inh)
COc1ccccc1S(=O)(=O)N(C)C[C@@H]1OCc2cnnn2CCCC(=O)N([C@@H](C)CO)C[C@@H]1C	none (no result: TRPM1 prom inh)
CS(=O)(=O)c1cc(C(=O)O)cc(NCc2ccccc2)c1Oc1ccccc1	none (no result: TRPM1 prom inh)
CCn1c(=N)n(CC(=O)c2cccc([N+](=O)[O-])c2)c2ccccc21	none
CCn1cc(C(=O)Nc2ncccc2O)c(=O)c2cc(F)c(N3CCN(C(=O)c4ccco4)CC3)cc21	Peg3 promoter 52.9
CCSc1nc2ccc(OC)cc2cc1C#N	LMP1 NFkB inh 78
CCOC(=O)N1CCN(C(=O)c2ccc(CS(=O)c3cccc(C)c3)o2)CC1 (stereo not drawn)	none (no result: TRPM1 prom inh)
CCN(CC)c1ncnc2c1ncn2[C@H]1CN(Cc2cccnc2)C[C@@H](CO)O1	none (no result: TRPM1 prom inh, LMP1 NFkB inh)
COc1ccc(CNc2ncnc3c2[nH]c2ccccc23)cc1	Shn3 inh set2 89 (no result: TRPM1 prom inh, LMP1 NFkB inh)
Cc1ccc(C(=O)/C=C/c2ccc(F)cc2)o1	none
C/C(=N\NC(=O)COc1ccc(C(C)(C)C)cc1)c1cc2ccccc2o1	KKLEB tox -57.7
CCc1nc2c(OCc3ccc(Cl)cc3)cccn2c1N(C=O)Cc1ccc(OC)cc1	none (no result: TRPM1 prom inh, LMP1 NFkB inh)
O=C1c2ccccc2-c2onc3ccc(Oc4ccccc4)c1c23	Shn3 inh set2 90.5, TRPM1 prom inh 97.1, Peg3 promoter 104.4, LMP1 NFkB inh 53.2, CF NFkB inh 85.3, KKLEB tox -82.7
CN(Cc1ccccc1)c1cc2c(c3c1ccn3C)C1CCC2O1 (stereo not drawn)	none (no result: TRPM1 prom inh, LMP1 NFkB inh)
O=C(NCC1CCCO1)c1ccc(Br)c(S(=O)(=O)N2CCOCC2)c1 (stereo not drawn)	none
C(=C\c1ccccc1)/CN1CCN(C(c2cccc3ccccc23)c2nnnn2C2CCCC2)CC1 (stereo not drawn)	none (no result: TRPM1 prom inh, LMP1 NFkB inh)
O=C(N/N=C/c1cc(Cl)cc(Cl)c1O)c1ccncc1	TRPM1 prom inh 64
C[C@@H]1CN([C@H](C)CO)C(=O)CCCn2nncc2CO[C@H]1CN(C)Cc1cccnc1	none (no result: TRPM1 prom inh)
CC(/C=C1\SC(=O)N(CCCC(=O)O)C1=O)=C\c1ccccc1	Shn3 inh set2 inconclusive, TRPM1 prom inh 85, Peg3 promoter 80, LMP1 NFkB inh 72
C(=N\Nc1nc2ccccc2[nH]1)/c1cccc2cccnc12	LMP1 NFkB inh 71
COc1ccc(-n2nc(C#N)c(Cl)cc2=O)cc1	TRPM1 prom inh 100, Peg3 promoter 104, CF NFkB inh 77
CCOC(=O)C1=C(CSc2nc3ccccc3s2)NC(=O)NC1c1cc(C)ccc1C (stereo not drawn)	none
CCOC(=O)C(=Cc1cc(=O)c(OC)co1)C(=O)OCC	TRPM1 prom inh 98.1, Peg3 promoter 105.6, CF NFkB inh 84.9
Cc1cc(C)c2c(=O)n3c(nc2c1)C(Cc1ccccc1)NC(=O)c1cc2ccccc2cc1-3 (stereo not drawn)	CF NFkB inh 74, KKLEB tox -63 (no result: TRPM1 prom inh)
Nc1nnc(-c2ccco2)s1	none
O=C1C(NS(=O)(=O)c2cccs2)=C(N2CCOCC2)C(=O)c2ccccc21	none
CCOC(=O)C1(C)CCCN1C(=O)c1snnc1C (stereo not drawn)	none (no result: TRPM1 prom inh, LMP1 NFkB inh)
N#C/C(=C/c1cn(-c2ccccc2)nc1-c1cccc(S(=O)(=O)N2CCOCC2)c1)C(=O)NCc1ccco1	CF NFkB inh 51, KKLEB tox -57
COc1ccc(-c2nc(C)ncc2-c2ccccc2)c(O)c1	LMP1 NFkB inh 43
COc1cc2c(cc1OC)C(O)=CC(=O)C2=O	none (no result: TRPM1 prom inh)
CN(C)CCCNC(=O)CC1C[C@H](C(=O)N2CCCCC2)[C@@]2(CCc3ccccc3)c3[nH]c4ccccc4c3CCN2C1=O (stereo partly drawn)	Peg3 promoter 93
CN(C)CCCN(C(=O)/C=C/c1cccs1)c1nc2c(F)cccc2s1	Peg3 promoter 106
CC(=O)Nc1ccc(OCC(O)CNC(C)C)cc1 (stereo not drawn)	LMP1 NFkB inh 50.8
CCOC(=O)Cc1csc(NC(=S)NC(=O)c2ccc([N+](=O)[O-])cc2)n1	none
COc1ccc(-c2nc(CS(=O)CC(=O)NCc3ccc(Cl)cc3)c(C)o2)cc1 (stereo not drawn)	LMP1 NFkB inh 44
COc1ccc(-c2ccc3c(c2)S(=O)(=O)c2cccc(C(=O)NCCOc4ccccc4Cl)c2C3=O)cc1OC	TRPM1 prom inh 69, Peg3 promoter 87
CC1=C(C(=O)N(C(C)C)C(C)C)CC(CC(=O)NCc2cccs2)C(=O)N1CCCN1CCCC1=O (stereo not drawn)	none (no result: TRPM1 prom inh, LMP1 NFkB inh)
CC1(C(=O)O)CCCN1C(=O)c1ccco1 (stereo not drawn)	none (no result: TRPM1 prom inh, LMP1 NFkB inh)
COCCn1ccc2c(OCC(=O)Nc3cc(OC)ccc3OC)cccc2c1=O	Peg3 promoter 52.5
COc1ccc(C2c3ccc4ccccc4c3Oc3ncn(CCO)c(=N)c32)cc1 (stereo not drawn)	TRPM1 prom inh 78, Peg3 promoter 103
COc1ccc(-n2sc3c(c2=S)-c2cc(OC)ccc2NC3(C)C)cc1	none
CC(C)Oc1ccc(S(=O)(=O)N2CCOCC2)cc1NC(=O)CSc1nnc(C2CC2)n1C	none (no result: TRPM1 prom inh)
CCN(CC)CCn1c(=S)[nH]c2cc(C(=O)NCCc3ccc(OC)c(OC)c3)ccc2c1=O	none (no result: TRPM1 prom inh)
Cc1ccc(C(=O)Nc2ccc3ncccc3c2)cc1	LMP1 NFkB inh 45, KKLEB tox -64
CN(C)c1ccc(CN2CCC(C(=O)NC(c3ccc(F)cc3)c3ccc4ccccc4n3)CC2)cc1 (stereo not drawn)	none (no result: TRPM1 prom inh, LMP1 NFkB inh)
O=C1N=C(N2CCN(c3cccc4ccccc34)CC2)S/C1=C/c1cccs1	LMP1 NFkB inh 78
O=C(c1cccs1)c1no[n+]([O-])c1C(=O)c1cccs1	TRPM1 prom inh 67, Peg3 promoter 93, CF NFkB inh 93, KKLEB tox -94
Cc1ccc(-c2nc(C(=O)NCC3CCCO3)cc3c2[nH]c2ccccc23)cc1 (stereo not drawn)	Peg3 promoter 68.1
Nc1ncnc2c1ncn2[C@@H]1O[C@H](C(=O)N2CCC[C@@H]2C(=O)OCc2ccccc2)[C@@H](O)[C@H]1O	none (no result: TRPM1 prom inh, LMP1 NFkB inh)
